Common to all, as to assay: NCI-60 one-dose screen, 48 h (100 = growth as untreated, 0 = no growth, -100 = all killed)
Holding throughout (conditions): 10 µM unless noted

In assay [1] the test system is NCI-H23 lung.
Assay [2] deals with NCI-H226 lung.
Assay [3] has as its system NCI-H322M lung.
Assay [4] deals with HOP-62 NSCLC.
The test system of assay [5] is NCI-H460 lung.
Assay [6] deals with HOP-92 NSCLC.
The subject of assay [7] is NCI-H522 lung.
In assay [8] the test system is A549/ATCC NSCLC.
Assay [9] has as its system 786-0 renal.
For assay [10], the system named is COLO 205 colon.
In assay [11] the test system is DU-145 prostate.
For assay [12], the system named is K-562 leukemia.
Assay [13] relates to MALME-3M melanoma.
Assay [14] has as its system MDA-MB-231 breast.
In assay [15] the test system is RXF 393 renal.
In assay [16] the test system is SF-268 CNS.
Assay [17] deals with SF-295 CNS.
Assay [18] has as its system SF-539 CNS.
Assay [19] concerns UACC-257 melanoma.
The subject of assay [20] is M14 melanoma.

Our source for the growth values is PubChem BioAssay (NCI).

About 83,000 compounds went through this panel and 20% of them were active in at least one assay; those are over-represented in the sample as a whole.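 Results are percent growth after 48 hours of single-concentration exposure. 100 means growth as in untreated cells, lower positive values show inhibition; negative values down to -100 show cell death.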 A number with no mark means an inactive call. Activity calls are given as the source filed them. Rule for the calls: active = growth percent below 10; inactive = the rest.

Take `O=[N+]([O-])c1ccc(O)c(-c2nc3ccccc3s2)c1`: the growth in assay [1] was 47.3%; in assay [2] it was 83.7%; in [3], 90.7%; in assay [4], 88.8%; in [5], 63.2%; in assay [6], -5.6% (active). For the same compound, the growth was 58.6% in assay [7]; 84.2% in [8]; 73.8% in assay [9]; 103% in [10]; 86.8% in [11]; 52.7% in assay [12]. Besides, the growth was 44.7% in [13]; 75.3% in [14]; 107% in [15]; 76.1% in assay [16]; 53.9% in assay [17]; 99% in assay [18]. The growth in assay [19] is 83.5%; in assay [20], 83.2%.

Take `CCn1cc(-c2ccnc(NCCNS(=O)(=O)c3cccc4ccccc34)c2)c(-c2cccc(O)c2)n1`: the growth in [1] was 100%; in assay [2] it was 94.2%; in assay [3], 98.9%; in assay [4] it was 113%; in assay [5], 102%; in assay [6] it was 79.8%. The growth in [7] was 105%; in assay [8], 103%; in assay [9], 92.3%; in [10] it was 112%; in assay [11] it was 97.9%; in [12], 75.7%. For the same compound, the growth in assay [13] was 109%; in assay [14] it was 108%; in assay [15], 92.9%; in assay [16] it was 94.7%; in assay [17], 101%; in assay [18], 104%. Besides, the growth in [19] is 109%; in [20], 103%.

Take `O=S(=O)(/N=c1/n(-c2ccccc2)nc2n1CCN2C1=NCCN1)c1ccc(-c2ccccc2)cc1`: the growth is 101% in [1]; 101% in assay [2]; 104% in [3]; 99.1% in assay [4]; 94.8% in assay [5]; 82.3% in [6]. For the same compound, the growth in assay [7] is 106%; in assay [8], 90.1%; in assay [9], 89%; in assay [10], 109%; in assay [11], 108%; in assay [12] it was 88.6%. For the same compound, the growth is 112% in assay [13]; 86.2% in [14]; 87.9% in [15]; 91.7% in assay [16]; 97.7% in [17]; 93.1% in assay [18]. For the same compound, the values for the growth in assay [19] and in assay [20] were 103% and 106%, respectively.

On to `CC1(C)CC[C@]2(C(=O)O)CC[C@]3(C)C(=CC[C@@H]4[C@@]5(C)C/C(=C/c6ccco6)C(=O)C(C)(C)[C@@H]5CC[C@]43C)[C@@H]2C1`, for which the growth in assay [1] is -25.6% [100 µM] (active); in assay [2], -42.4% [100 µM] (active); in assay [3], -48.8% [100 µM] (active); in assay [4], -85.3% [100 µM] (active); in assay [5], -55.9% [100 µM] (active); in [6], -82.1% [100 µM] (active). The growth was -39.3% [100 µM] (active) in assay [7]; -4.53% [100 µM] (active) in assay [8]; -19.5% [100 µM] (active) in assay [9]; -80.7% [100 µM] (active) in assay [10]; -45% [100 µM] (active) in assay [11]; 10.5% [100 µM] in assay [12]. The growth is -80.7% [100 µM] (active) in [13]; -77.9% [100 µM] (active) in [14]; -68.5% [100 µM] (active) in assay [15]; -27.2% [100 µM] (active) in [16]; -56.2% [100 µM] (active) in [17]; -83.3% [100 µM] (active) in assay [18]. For the same compound, the growth in [19] is -23.7% [100 µM] (active); in assay [20], -31.5% [100 µM] (active).

As for `CC1(C)S[C@@H]2[C@H](NC(=O)[C@H](C(=O)O)c3cccs3)C(=O)N2[C@H]1C(=O)O`, the growth was 102% in [1]; 105% in assay [2]; 108% in assay [3]; 105% in [4]; 113% in assay [5]; 122% in assay [6]. Moreover, the growth was 75.8% in assay [7]; 102% in assay [8]; 97.1% in [9]; 111% in [10]; 123% in assay [11]; 105% in assay [12]. Besides, the growth in assay [13] is 103%; in assay [14] it was 126%; in assay [15], 116%; in assay [16] it was 110%; in assay [17] it was 98.4%; in [18], 100%. The growth in assay [19] was 96.2%; in assay [20], 102%.

With `COc1ccc(C(=O)CCC(=O)O)cc1`, the growth in assay [1] was 89.4%; in [2] it was 93.3%; in assay [3], 97.3%; in [4], 104%; in assay [5] it was 101%; in assay [6], 105%. For the same compound, the growth in assay [7] is 102%; in [8], 93.2%; in assay [9] it was 103%; in assay [10], 101%; in assay [11], 99.7%; in [12], 49.1%. In addition, the growth in [13] is 87%; in assay [14], 80.4%; in [15], 109%; in assay [16], 95.6%; in assay [17], 95%; in [18] it was 98.7%. The growth is 80.2% in assay [19] and 95.3% in assay [20].

`CC1Cc2c(Cl)ncnc2N(C)c2ccccc21` (stereo not given): the growth in [1] is 18.6%; in [2], 1.16% (active); in [3] it was 26.8%; in [4], 22.8%; in assay [5], 21.2%; in [6], 26%. In addition, the growth in assay [7] was 57.7%; in assay [8], 16.6%; in assay [9], 4.7% (active); in [10] it was -81.1% (active); in [11], 65.6%; in [12], 37.6%. Moreover, the growth is 0.822% (active) in assay [13]; -33.8% (active) in [14]; 13.6% in assay [15]; 24.4% in assay [16]; 19.9% in assay [17]; 33% in assay [18]. The growth in [19] is 11.5%; in [20], 14.7%.
